Screens: PubChem, National Center for Advancing Translational Sciences (NCATS)
NPSR antag = antagonists of human neuropeptide S receptor cAMP signaling; Q6W5P4; CHO-NPSR cells, cAMP TR-FRET, antagonist mode; Potency, µM (doses to about 38.3 µM), most hits filed as inhibitors; actives 1% (n = 220,000); also: nearly all actives have a fitted effect of over 50% in size
ALDH1A1 inh = ALDH1A1 (human) enzyme inhibition | P00352 | Purified ALDH1A1, NADH fluorescence, propionaldehyde substrate | Potency, µM (top dose mostly 75.3 µM), hits mostly inhibitors | actives 7.3% (n = 220,000) | AID 1030; active = well fitted inhibition curve with a large enough effect, not every such curve was filed as active; inconclusive = small, poorly fitted or top-dose-only effect, or another doubt; inactive = no such curve, though single readings can be large or run the other way
Tau fluor cs = counter-screen for tau fibril formation inhibitors; AID 1463; Potency, µM (titrated, usually from 57.7 µM); actives 0.93% (n = 280,000); tau K18 P301L Alexa594 fluorescence, heparin fibrillization; also: nearly all actives have a fitted effect of over 55% in size
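Human tau K18 P301L (15 uM unlabeled, 0.24 uM Alexa 594-labeled) in 100 mM sodium acetate pH 7 with 20 uM heparin, 6 hr at 37 C. ThT 30 uM added, 1 hr ambient; Alexa 594 FP and total fluorescence read at 555/632 nm.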
HPGD block = blocks human HPGD enzyme activity | P15428 | actives 4.3% (n = 150,000) | Potency, µM, actives largely listed as inhibitors | purified HPGD, NADH fluorescence kinetic, PGE2 substrate; active = well fitted inhibition curve with a large enough effect, not every such curve was filed as active; inconclusive = small, poorly fitted or top-dose-only effect, or another doubt; inactive = no such curve, though single readings can be large or run the other way
Target sequence (P15428 whole entry, looked up): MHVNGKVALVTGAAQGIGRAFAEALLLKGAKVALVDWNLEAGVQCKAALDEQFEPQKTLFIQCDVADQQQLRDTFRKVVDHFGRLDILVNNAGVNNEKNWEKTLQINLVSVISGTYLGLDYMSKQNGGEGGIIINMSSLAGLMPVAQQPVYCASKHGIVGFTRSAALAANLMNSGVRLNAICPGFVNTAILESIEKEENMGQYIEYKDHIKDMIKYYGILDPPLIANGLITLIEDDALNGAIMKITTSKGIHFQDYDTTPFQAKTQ
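NADH formation kinetics: reaction with 30 uM PGE2 and 1 mM NAD+ (final), 20 nM enzyme, Tris-HCl pH 8 with Tween 20, after 15 min compound preincubation at room temperature. Fluorescence change, last versus first of five reads.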
Tau FP inhib = inhibitors of human tau fibril formation | K18 P301L tau heparin fibrillization, Alexa594 FP, 6 h | actives 0.39% (n = 280,000) | P10636 | Potency, µM (highest dose often 57.7 µM), hits mostly inhibitors; also: nearly all actives have a fitted effect of over 55% in size
Target sequence (P10636 561-689 P618L limits assumed): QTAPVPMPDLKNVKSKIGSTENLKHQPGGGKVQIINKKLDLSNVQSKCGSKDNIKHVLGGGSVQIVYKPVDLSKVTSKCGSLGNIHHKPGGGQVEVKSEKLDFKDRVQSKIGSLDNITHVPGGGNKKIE
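Steps: dispense K18 P301L tau (15 uM plus 0.24 uM Alexa 594 tracer, final) in pH 7 sodium acetate; add compound; add heparin (20 uM final); incubate 6 hr, 37 C; add ThT (30 uM final); after 1 hr ambient, read FP.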
Tau fibril ThT = tau fibrillization inhibition (ThT binding); P10636; recombinant tau K18 P301L (four-repeat tau fragment), heparin-induced fibrillization, ThT fluorescence; Potency, µM (titrated, usually from 57.4 µM), actives largely listed as inhibitors; actives 2.1% (n = 270,000); AID 1460; also: nearly all actives have a fitted effect of over 55% in size
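In this qHTS, human K18 P301L tau is incubated with compound and heparin for 6 hr at 37 C, and Thioflavin T fluorescence then reports fibril load.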
Numbers stand for hits; - = inactive; ? = inconclusive; . = no result shown; [ ] = another dose, or the depositor's remark. Shown are actives, neighbours in structure and some others; about 9.5% of the full set was active somewhere. Unless noted, calls follow the shape of the dose curve; as a rule, active = well fitted curve in the direction sought with a large enough effect; inconclusive = small, poorly fitted or top-dose-only effect, or another doubt; inactive = no such curve, though single readings can be large; an effect the other way counts as inactive or inconclusive.

SMILES | NPSR antag | ALDH1A1 inh | Tau fluor cs | HPGD block | Tau FP inhib | Tau fibril ThT
O=C1/C(=C/c2cccnc2)SC(=S)N1c1ccccc1 | - | ? | - | - | - | -
CC(C)CCn1c(=O)c2ccccc2n2c(CN3CCCC3)nnc12 | - | ? | - | . | - | -
COc1ccc(-c2nc(-c3ccccc3)c(Nc3c(C)cccc3C)o2)cc1 | . | - | - | - | - | -
O=C(NC(=S)NCC1CCCO1)c1ccccc1 (stereo not drawn) | - | - | - | - | - | -
Cc1ccc(OCC(=O)NNC(=O)C(C)Sc2ncnc3sc(C)c(C)c23)cc1 (stereo not drawn) | - | ? | - | 32µM | - | -
Cc1ccc(NC(=O)c2cc(-n3cnnc3)ccc2Cl)cc1 | - | - | - | - | - | -
O=C(CSc1nc2ccccc2c(=O)n1-c1ccccc1)NCc1ccc2c(c1)OCO2 | - | ? | - | - | - | -
CCOC(=O)c1c(NC(=O)CSc2nnc(-c3ccco3)o2)sc(C)c1C | ? | 8.9µM | - | - | - | -
Cc1cccc(C2=NN(c3ccccc3)[C@H](CO)[C@H]2c2ccccc2)c1 | . | ? | 18µM[quencher] | ? | ? | ?
O=S(=O)(Nc1ccc(Cl)nn1)c1ccccc1 | - | - | - | . | - | -
CCOP(=O)(c1ccccc1)c1nc(-c2ccccc2C)oc1NCc1ccccc1 (stereo not drawn) | ? | . | - | . | - | ?
CCOC(=O)c1c(NC(=O)CN2CCCc3ccccc32)sc(C)c1CC | - | ? | - | - | - | ?
Oc1cc(-n2cccn2)c(O)cc1-n1cccn1 | - | ? | 16µM[quencher] | . | ? | 16µM
CC1=C(C(=O)Nc2ccccc2)C(c2ccc(C)o2)n2c(s/c(=C\c3ccco3)c2=O)=N1 (stereo not drawn) | 12.6µM | ? | ? | - | ? | 12.6µM
CCN(CCNC(=O)C1CCN(S(=O)(=O)c2cccc3cccnc23)CC1)c1ccccc1 | - | 39.8µM | - | - | - | -
Cc1ccc(-c2nc(CS(=O)(=O)CC(=O)Nc3ccc(Br)cc3F)c(C)o2)cc1 | . | . | - | . | - | -
CC(=O)C1=C(C)N(Cc2ccccc2)C(=O)N[C@H]1c1ccco1 | - | -[13.5 µM] | -[11.6 µM] | - | -[11.6 µM] | ?
COC(=O)c1c(N2C(=O)CC(Sc3ccccc3C(=O)O)C2=O)sc2c1CCCC2 (stereo not drawn) | - | 0.45µM | - | . | - | ?
COc1ccc(/C=C2\CN(Cc3ccccc3)C/C(=C\c3ccc(OC)cc3)C2=O)cc1 | - | 16µM | - | - | - | ?
CSc1ccc(C2NC(=O)c3c(sc4c3CCN(C)C4)N2)cc1 (stereo not drawn) | - | ? | - | ? | - | -
CCOC(=O)CN1C(=O)C(O)(CC(=O)c2ccco2)c2ccccc21 (stereo not drawn) | - | 0.16µM | - | - | - | -
Cc1cc(=O)n2[nH]c(N)c(N=Nc3ccccc3F)c2n1 | - | - | - | - | - | 11.2µM
O=S(=O)(Nc1ccc(S(=O)(=O)Nc2nccs2)cc1)c1ccc2c(c1)OCCO2 | - | 12.6µM | - | - | - | -
CN(C)c1nc(N(C)C)nc(N2CC(=O)N(c3ccccc3)C2=N)n1 | - | 1.4µM | - | . | - | -
COc1cccc(N2CCN(C(=O)C3CCCN(S(=O)(=O)c4ccc5c(c4)oc(=O)n5C)C3)CC2)c1 (stereo not drawn) | . | . | - | . | - | -
SMILES | NPSR antag | ALDH1A1 inh | Tau fluor cs | HPGD block | Tau FP inhib | Tau fibril ThT
CC1=NN(C(N)=S)C(=O)C1N=Nc1ccc(C)cc1C (stereo not drawn) | - | 10µM | ? | - | - | 3.2µM
CC(C)Oc1ccc(C(CC(=O)O)c2ccc(F)cc2)cc1 (stereo not drawn) | - | . | - | . | - | -
CCCC(CCC)c1nc2ccncc2[nH]1 | - | - | - | . | - | -
Cc1nc(NC(=O)CC(C)C)sc1-c1csc(Nc2ccc(Cl)cc2Cl)n1 | ? | ? | 22µM[quencher] | ? | - | ?
Cc1cc(Cl)cc(Cl)c1OCC(=O)NCc1ccco1 | - | ? | - | 25.1µM | - | ?
O=C(CN1C=NS(=O)(=O)c2ccccc21)Nc1ccc(Br)cc1 | . | . | - | . | - | -
O=C(CCCCn1c(=O)c2ccccc2n(Cc2ccccc2Cl)c1=O)NCCc1ccccc1 | . | . | - | . | - | -
COc1ccccc1Nc1nc(C2(C)CCC(=O)O2)cs1 (stereo not drawn) | - | ? | - | - | - | -
CC(C)c1ccc2c(c1)C1(NN=C(c3ccccc3)S1)C(=O)N2 (stereo not drawn) | - | ? | ? | - | - | 25µM
O=[N+]([O-])c1cc(Cl)c2cccnc2c1O | - | - | - | . | - | 10µM
COc1ccccc1NC(CC(=O)c1ccccc1)C(=O)OCC(=O)c1ccc(Br)cc1 (stereo not drawn) | - | ? | - | - | - | -
